# Source: the supplement of paper PMC6555819
# Tests used:
# Assay in all cases: PBM binding z-score (relative to random genomic background probes); higher = stronger binding; sequences stand for … in GC…GCGATTGACAGCGTAGAATGAAGG
# [1] = tested on: FXR:RXRa (NR concentration 270 nM, RXRa partner concentration 90 nM)
# Summary of the method: (§1)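 Binding z-scores take random background probes as their reference. They come from custom Agilent 4×180K protein-binding microarrays incubated 1 h with ligand-free nuclear receptor dimers, with antibodies against each partner (one per run) detecting binding. Scanned fluorescence was regression-normalized.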
# [2] = tested on: LXRa:RXRa (NR concentration 270 nM, RXRa partner concentration 90 nM)
# Summary of the method: as §1
# [3] = tested on: LXRa homodimer (NR concentration 270 nM)
# Summary of the method: as §1
# [4] = tested on: LXRb:RXRa (NR concentration 270 nM, RXRa partner concentration 90 nM)
# Summary of the method: as §1
# [5] = tested on: LXRb homodimer (NR concentration 270 nM)
# Summary of the method: as §1
# [6] = tested on: PPARa:RXRa (NR concentration 270 nM, RXRa partner concentration 90 nM)
# Summary of the method: as §1
# [7] = tested on: PPARg:RXRa (NR concentration 180 nM, RXRa partner concentration 90 nM)
# Summary of the method: as §1
# [8] = tested on: PPARg:RXRa 270nM:90nM, anti-RXR (NR concentration 270 nM, RXRa partner concentration 90 nM)
# Summary of the method: as §1
# [9] = tested on: PPARg:RXRa 30nM:10nM, anti-RXR (NR concentration 30 nM, RXRa partner concentration 10 nM)
# Summary of the method: as §1
# [10] = tested on: PPARg:RXRa 90nM:30nM, anti-RXR (NR concentration 90 nM, RXRa partner concentration 30 nM)
# Summary of the method: as §1
Sequence,PBM binding z-score [1],PBM binding z-score [2],PBM binding z-score [3],PBM binding z-score [4],PBM binding z-score [5],PBM binding z-score [6],PBM binding z-score [7],PBM binding z-score [8],PBM binding z-score [9],PBM binding z-score [10]
TCTGCTAGGTCAGTTGGTCAGCCAACGAGCTGCC,0.772,0.762,-0.677,0.196,-0.0137,1.52,0.643,1.9,1.52,1.51
AGAATGAGGTTATTAAGATCAGGGGATTGCGGTC,1.52,1.31,0.0189,1.18,-0.0318,2.51,1.47,1.87,0.612,1.08
AGAACGAGGGCAATGAGTAGATAGCACGGGTGGC,0.288,0.27,-0.537,-0.239,-0.59,1.49,1.6,1.05,0.241,0.733
ACTAGTTGGTCAGCTGAGGTCAAACACAATTCGG,3.81,4.24,4.08,4.26,1,4.22,1.65,2.34,0.396,1.55
CCTACTGGGCCACCAGGTCATTGATATCAACGTT,1.25,1.07,0.943,1.56,-0.0133,3.16,4.32,4.3,1.41,3.26
CCGACTGGGCCAGAAAGGTTACCATACCATCCGG,0.387,0.792,-0.182,0.895,-0.545,1.88,0.92,0.91,0.0101,0.541
CTCGAAAGGTCGGTTGAAGTGAGTATACGGATAA,1.48,1.58,-0.00237,1.54,0.166,2.45,0.257,1.02,0.428,0.796
CGAACTAGGTCAGAACAGGACCGTGAAGGATGAT,0.998,0.352,-0.566,0.148,-0.568,2.94,5.07,4.33,1.63,3.44
ACTATTAGTTGAGACGAGGGCAAACGATAGGTTG,0.392,0.212,0.35,0.169,0.32,0.382,0.773,0.206,0.117,0.161
CCGTACGGGTCACGAGGTTATAGCACGACGAGCG,6.63,4.94,0.31,4.08,-0.283,5.88,6.72,6.37,2.37,4.99
CAAACTAGGTCTAGGTCAAAGTCGGTTTGTGCCA,1.86,2.04,1.3,1.73,0.0723,3.34,2.95,3.82,1.2,3.03
AGAACGATGGCACGCTGAGTTGATAGCAGAGTAG,-0.77,-0.938,-0.952,-0.881,-1.06,-0.687,0.523,-0.439,-0.196,-0.443
TGAATGAGGTGATAAGATCAGGGAACGTTGCAAA,0.365,-0.0507,-0.391,-0.155,-0.466,1.08,0.727,1.24,0.758,0.92
CGAACGAGGGCATGAGCTGATAGCAAATGCCGAT,0.486,0.253,-0.266,0.0131,-0.954,1.39,1.02,0.67,-0.212,0.364
CGAACTAGGTCATGGACAGGACAGTGAATAGTAA,3.85,2.37,-0.0954,1.81,-0.546,4.79,8.05,6.56,4.17,6.19
CCTCGGAGGACAGAAGGGCAGAGCTGTCCGCTTT,-0.424,-0.658,-0.967,-0.952,-1.04,-1.11,-0.572,-0.994,-1.32,-1.13
ATATGTAGGTTACATCCCGGTCATTCAGGCTATG,1.09,3.77,3.88,1.83,1.18,3.66,4.96,4.25,1.8,3.35
CTCGAAAAGTCGTGCTCAGGTGAGTATACCAAAC,0.362,0.378,-0.0855,0.084,-0.108,0.252,-0.24,-0.203,-0.421,-0.205
CCAACTAGGTCAGAACAGGACAGTGAAGGATGAT,1.3,1.41,0.28,0.911,0.446,2.61,4.46,3.56,1.37,2.8
TAGCCTAGGTCATTCAGGAGCCAGTATAGAAAGC,4.36,3.63,0.522,2.42,0.687,3.57,1.84,2.24,0.638,1.63
TTACCAAGGTGAGCTGAGGTCGTGGATCCAACTC,1.09,0.85,-0.734,0.827,-1.47,2.1,0.337,0.913,0.0501,0.449
GGAACGAGGGCAAGTTAATAGCAGAGTTTGATGG,0.629,0.178,-0.0244,0.334,-0.49,1.53,1.14,0.86,0.37,0.378
CCTACTGGGCCAAAGGTCATTGGTTCCAATGCTC,5.06,5.15,4.28,4.94,0.631,6.49,11.6,9.63,10.5,10.3
TAGCTTAGGTCATTGGGCCAGTATAGTACGCATC,4.59,4.02,1.12,2.62,0.994,4.09,2.96,3.44,1,2.18
TAGCCCAGGTCATTCAGGGGCCAGTATAGAAAGC,5.03,4.14,0.808,2.98,0.952,3.9,2.2,2.46,0.688,1.57

Sequence,PBM binding z-score [1],PBM binding z-score [2],PBM binding z-score [3],PBM binding z-score [4],PBM binding z-score [5],PBM binding z-score [6],PBM binding z-score [7],PBM binding z-score [8],PBM binding z-score [9],PBM binding z-score [10]
CCTACTGGGCCAAAGGTCATTTATTCCAATGCTC,4.91,5.02,5.54,5.19,1.7,6.68,12.4,10.4,11,11.5
CGAACAAGGGCATGAGTTGATAGCAAATGCCGAT,-0.0162,0.00346,-0.221,-0.134,-0.495,0.425,0.963,0.765,0.259,0.196
TCTCGGAGTACACGAAGGTCAGAGCTTTCCAGAG,0.57,0.884,-0.152,1.09,-1.07,1.84,0.351,1.35,1.91,1.7
CGAACTAGGTCCGAACAGGACAGTGAAGGATGAT,-0.542,-0.905,-0.619,-1,-0.811,-1.03,0.576,-0.558,-0.414,-0.784
GCTGGCAGGCCATTTGGGTCACTCAATGACGGGC,0.108,0.0335,-0.419,-0.156,-0.843,1.3,0.526,0.786,-0.361,0.136
CCTCGGAGCACAGAAGGTCAGAGCTGTCCGCTTT,1.68,2.17,0.231,1.21,-0.905,1.97,-0.336,0.536,-1.06,-0.433
ATCGCAAGGTCGACGAGGTGAGTATACACCGTTT,1.64,1.32,-0.778,1.06,-0.359,2.74,1.28,0.926,-0.0262,0.379
CCTATTGGGCCAAAGGTCATTGATTCCAATGCTC,4.7,5.15,4.17,4.72,1.02,5.83,11.8,9.98,10.5,12.1
ATCTCTAGGTAAAAGTTCAGTGTATCCCGAGGAT,0.805,1.47,1.82,1.14,0.968,4.08,7.71,8.23,7.05,9.47
GCGAATGGGGCAAAGCAGGTTACCATAAGGTTGG,0.135,0.262,-0.483,0.474,-0.239,1.31,0.647,0.187,-0.478,-0.292
TCTATTAGTTGATTAGGGCAACCGCAACAGCGGA,0.86,0.405,0.129,0.329,0.245,1.06,0.368,1.95,3.34,2.72
ACAGACAGGTGATGAAGGGAACTCAGGCTATCAT,-0.0225,-0.0438,-0.158,-0.298,-0.495,-0.115,0.754,0.00384,0.0362,-0.027
AGTCAAAGTTCATCTAGGTAACGTAGGATATGCT,6.48,6.18,5.41,3.66,1.7,4.7,6.41,6.28,3.31,5.55
ACTCACGGGTCAACGAGGTTATAGCACGCGTATA,6.65,4.67,0.969,4.03,0.564,5.34,4.39,4.55,1.72,3.08
TCTGCTAGGTCAGTTGGTCCGCTAACGAGCTGCC,0.769,0.595,-0.724,0.186,0.781,0.869,-0.334,1.28,1.13,0.949
CGTCAAAGTTCAACTAAGGTAACGCAAAGCACGC,7.01,6.31,4.34,4.15,1.94,5.28,5.24,5.67,2.5,4.74
CCGACTGGGGCAGGGTTACCATAACGCACAGCCA,0.198,0.487,-0.443,0.866,-0.609,1.41,1.77,1.98,0.254,1.44
GCTCGGAGGACAAAGTCAGAGCTTTGTCCGTAGA,-0.547,-0.56,-0.429,-0.512,-0.588,-0.568,-1.55,-0.786,-1.61,-0.843
GATACAGGGTCAGCTAGAGGACAGAGTATGGAAA,4.89,3.3,-0.154,2.61,-0.241,4.58,3.93,3.23,1.06,2.12
TCATGTAGGTAAAAGGTGAAAGTCGGTGTGGTAA,1.69,1.64,0.309,1.98,0.274,5.78,9.58,8.82,8.8,9.11
CCGACTGGGGCAGAAAGGTTTCCATACCATCCGG,-0.743,-0.804,-0.629,-1.01,-1.31,-0.642,0.629,0.229,-0.72,-0.258
ATATGTAGGTTACATCCGGGTCATTCAGGCTATG,2.66,4.27,1.82,3.02,0.76,4.32,5.92,5.17,2.54,4.54
CCAGACAGGTGACAGGTAACTCAGTCTGGTACGC,-0.312,-0.0899,-0.169,-0.0936,-0.582,0.79,1.37,1.4,0.0561,0.74
AGAATGAGGTTAAGATCAGTGAAACAGAATACAT,2.32,3.08,0.0147,1.91,-0.196,3.6,2.38,2.25,1.23,1.78
